Measured values: the supplement of paper PMC10849652
About 7,900 targets were measured; listed, in parts, are those with a hit and a random draw of the rest. About 0.6% of all pairs of compound and target were hits.

How the values were obtained:
Assay in all cases: log2 fold change, soluble protein after heating vs DMSO (PISA); higher = thermal stabilisation; K562 cells, 10 uM, 30 min; active = over 0.2 and 3.5 SD of the protein, either way, in both replicates (recomputed)
IRAK-1-4 Inhibitor I = compound: C1COCCN1CCN2C3=CC=CC=C3N=C2NC(=O)C4=CC(=CC=C4)[N+](=O)[O-] [IRAK-1-4 Inhibitor I]
How it was run: (§1)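 Soluble protein was quantified by TMTpro 16plex LC-MS/MS after channel sums were equalised. It was obtained as the supernatant after 21,000xg for 90 min from pooled aliquots of K562 cells (2×10^6 cells/mL, 10 μM compound, 30 min) heated for 3 min across 48°C-58°C and extracted in PBS with 0.5% NP-40 at 4°C. Thermal stability values are relative to control samples and come from duplicates. They are given as log2 fold changes.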

ibrutinib = compound: C=CC(=O)N1CCC[C@@H](n2nc(-c3ccc(Oc4ccccc4)cc3)c3c(N)ncnc32)C1 [ibrutinib]
How it was run: as §1

[1] = compound: CC(=O)c1cnc2ccc(-c3cc(Cl)c(O)c(Cl)c3)nc2c1N[C@H]1CC[C@H](CN(C)C)CC1
How it was run: as §1

pinometostat = compound: CC(C)N(C[C@H]1O[C@@H](n2cnc3c(N)ncnc32)[C@H](O)[C@@H]1O)[C@H]1C[C@@H](CCc2nc3cc(C(C)(C)C)ccc3[nH]2)C1 [pinometostat]
How it was run: as §1

[2] = compound: CC1=C(C2=C(C=C1)C(=O)C3=CC=CC=C3N2CCCN)C
How it was run: as §1

[3] = compound: CC1=CC=C(C=C1)SC2=C3C=C(SC3=CN=C2)C(=O)N
How it was run: as §1

[4] = compound: CC1=NC(=CC=C1)C2=C(N=C(N2)C(C)(C)C)C3=CC4=NC=CN=C4C=C3
How it was run: as §1

vemurafenib = compound: CCCS(=O)(=O)Nc1ccc(F)c(C(=O)c2c[nH]c3ncc(-c4ccc(Cl)cc4)cc23)c1F [vemurafenib]
How it was run: as §1

[5] = compound: CCCS(=O)(=O)Nc1ccc(F)c(C(=O)c2c[nH]c3ncc(Cl)cc23)c1F
How it was run: as §1

[6] = compound: CCCc1cc(C)[nH]c(=O)c1CNC(=O)c1cc(-c2ccnc(N3CCN(C)CC3)c2)cc2c1cnn2C(C)C
How it was run: as §1

barasertib = compound: CCN(CCCOc1ccc2c(Nc3cc(CC(=O)Nc4cccc(F)c4)[nH]n3)ncnc2c1)CCOP(=O)(O)O [barasertib]
How it was run: as §1

[7] = compound: CC1=C(C=C(C=C1)NC(=O)C2=CC(=CC=C2)C(C)(C)C#N)NC3=CC4=C(C=C3)N=CN(C4=O)C
How it was run: as §1

[8] = compound: CC(C)(O)CC(=O)NCCn1ccc2ncnc(Nc3ccc(Oc4cccc(C(F)(F)F)c4)c(Cl)c3)c21
How it was run: as §1

Nexturastat A = compound: CCCCN(Cc1ccc(C(=O)NO)cc1)C(=O)Nc1ccccc1 [Nexturastat A]
How it was run: as §1

ralimetinib = compound: CC(C)(C)Cn1c(N)nc2ccc(-c3[nH]c(C(C)(C)C)nc3-c3ccc(F)cc3)nc21 [ralimetinib]
How it was run: as §1

[9] = compound: CC(C)C[C@@H](C=O)NC(=O)[C@H](CC(C)C)NC(=O)[C@H](CC(C)C)NC(=O)OCc1ccccc1
How it was run: as §1

[10] = compound: CC1=C(C(CC(=O)N1)C2=CC=C(C=C2)C(F)(F)F)C(=O)NC3=C(C=C4C(=C3)C=NN4)F
How it was run: as §1

[11] = compound: CC1=C(C=C(C=C1)NC(=O)C2=CC(=CC=C2)N(C)C)NC(=O)C3=CC=C(C=C3)O
How it was run: as §1

[12] = compound: CC(C)C1=C2N=C(C=C(N2N=C1)NCC3=CC=CC=C3)NCCCCCCN
How it was run: as §1

givinostat = compound: CCN(CC)Cc1ccc2cc(COC(=O)Nc3ccc(C(=O)NO)cc3)ccc2c1 [givinostat]
How it was run: as §1

Measured: log2 fold change

SMPD4 isoform 2 (UniProt Q9NXE4)
UniProt Q9NXE4, sequence (Q9NXE4 whole entry, looked up): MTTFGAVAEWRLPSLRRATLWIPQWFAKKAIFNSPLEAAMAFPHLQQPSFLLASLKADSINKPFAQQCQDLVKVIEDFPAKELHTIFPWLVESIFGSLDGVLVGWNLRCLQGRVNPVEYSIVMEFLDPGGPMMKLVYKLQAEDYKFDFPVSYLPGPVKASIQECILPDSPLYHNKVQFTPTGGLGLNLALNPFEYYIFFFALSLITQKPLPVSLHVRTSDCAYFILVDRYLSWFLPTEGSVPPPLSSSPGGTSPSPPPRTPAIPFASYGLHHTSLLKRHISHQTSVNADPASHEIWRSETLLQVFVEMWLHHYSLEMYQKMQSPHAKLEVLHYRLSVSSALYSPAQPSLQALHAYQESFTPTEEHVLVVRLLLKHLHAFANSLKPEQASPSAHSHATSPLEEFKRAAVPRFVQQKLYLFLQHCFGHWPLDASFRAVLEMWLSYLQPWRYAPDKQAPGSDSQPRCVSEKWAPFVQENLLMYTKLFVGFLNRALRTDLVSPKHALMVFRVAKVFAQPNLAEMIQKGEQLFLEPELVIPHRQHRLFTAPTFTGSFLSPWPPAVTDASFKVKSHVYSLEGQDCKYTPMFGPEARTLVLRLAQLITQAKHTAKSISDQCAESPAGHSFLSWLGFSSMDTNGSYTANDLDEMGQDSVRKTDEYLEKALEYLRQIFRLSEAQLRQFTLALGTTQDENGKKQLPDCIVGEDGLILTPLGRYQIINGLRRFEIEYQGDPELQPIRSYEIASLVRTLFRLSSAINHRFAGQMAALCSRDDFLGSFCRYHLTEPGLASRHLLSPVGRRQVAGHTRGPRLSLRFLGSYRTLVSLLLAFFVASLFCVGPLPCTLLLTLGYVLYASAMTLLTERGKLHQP
inactive: IRAK-1-4 Inhibitor I 0.016 | ibrutinib -0.156 | [1] 0.196 | pinometostat 0 | [2] 0.115 | [3] 0.162 | [4] -0.023 | vemurafenib -0.301 | [5] 0.099 | [6] -0.035 | barasertib 0.034

SMARCB1 (UniProt Q12824)
inactive: IRAK-1-4 Inhibitor I -0.082 | pinometostat 0.179 | [2] -0.031 | [7] 0.188 | [4] 0.101 | vemurafenib 0.065

SMDT1 (UniProt Q9H4I9)
UniProt Q9H4I9, sequence (Q9H4I9 whole entry, looked up): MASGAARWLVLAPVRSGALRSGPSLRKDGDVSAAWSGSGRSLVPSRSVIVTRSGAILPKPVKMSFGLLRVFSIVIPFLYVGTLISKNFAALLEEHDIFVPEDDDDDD
inactive: IRAK-1-4 Inhibitor I 0.039 | ibrutinib 0.036 | [1] -0.026 | [8] -0.012 | pinometostat -0.043 | [2] 0.027 | [7] 0.137 | [4] 0.033 | Nexturastat A -0.015 | vemurafenib 0.037 | [6] -0.127 | barasertib -0.021

TC2N (UniProt Q8N9U0)
inactive: [1] -0.486 | ralimetinib -0.036 | [9] 0.028 | [10] -0.364 | [2] 0.014 | [11] 0.077 | vemurafenib 0.063 | [6] -0.098

SLC35B4 (UniProt Q969S0)
UniProt Q969S0, sequence (Q969S0 whole entry, looked up): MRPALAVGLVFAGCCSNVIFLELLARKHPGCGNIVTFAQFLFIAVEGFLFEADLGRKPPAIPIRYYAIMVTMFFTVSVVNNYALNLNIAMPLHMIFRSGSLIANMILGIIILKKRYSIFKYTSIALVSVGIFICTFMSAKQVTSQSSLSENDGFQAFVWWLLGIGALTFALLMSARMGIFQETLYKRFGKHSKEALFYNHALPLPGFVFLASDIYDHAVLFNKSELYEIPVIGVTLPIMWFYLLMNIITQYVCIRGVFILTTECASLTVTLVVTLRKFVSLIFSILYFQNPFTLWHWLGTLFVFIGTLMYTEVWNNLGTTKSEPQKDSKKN
inactive: IRAK-1-4 Inhibitor I 0.092 | ibrutinib 0.023 | [1] 0.184 | [8] 0.098 | [12] -0.02 | pinometostat -0.056 | [10] -0.055 | [2] 0.059 | [7] 0.018 | [4] -0.064 | Nexturastat A -0.061 | vemurafenib 0.062 | [6] -0.002 | givinostat 0.077 | barasertib -0.01

TCOF1 isoform 6 (UniProt Q13428)
UniProt Q13428, sequence (Q13428 whole entry, looked up): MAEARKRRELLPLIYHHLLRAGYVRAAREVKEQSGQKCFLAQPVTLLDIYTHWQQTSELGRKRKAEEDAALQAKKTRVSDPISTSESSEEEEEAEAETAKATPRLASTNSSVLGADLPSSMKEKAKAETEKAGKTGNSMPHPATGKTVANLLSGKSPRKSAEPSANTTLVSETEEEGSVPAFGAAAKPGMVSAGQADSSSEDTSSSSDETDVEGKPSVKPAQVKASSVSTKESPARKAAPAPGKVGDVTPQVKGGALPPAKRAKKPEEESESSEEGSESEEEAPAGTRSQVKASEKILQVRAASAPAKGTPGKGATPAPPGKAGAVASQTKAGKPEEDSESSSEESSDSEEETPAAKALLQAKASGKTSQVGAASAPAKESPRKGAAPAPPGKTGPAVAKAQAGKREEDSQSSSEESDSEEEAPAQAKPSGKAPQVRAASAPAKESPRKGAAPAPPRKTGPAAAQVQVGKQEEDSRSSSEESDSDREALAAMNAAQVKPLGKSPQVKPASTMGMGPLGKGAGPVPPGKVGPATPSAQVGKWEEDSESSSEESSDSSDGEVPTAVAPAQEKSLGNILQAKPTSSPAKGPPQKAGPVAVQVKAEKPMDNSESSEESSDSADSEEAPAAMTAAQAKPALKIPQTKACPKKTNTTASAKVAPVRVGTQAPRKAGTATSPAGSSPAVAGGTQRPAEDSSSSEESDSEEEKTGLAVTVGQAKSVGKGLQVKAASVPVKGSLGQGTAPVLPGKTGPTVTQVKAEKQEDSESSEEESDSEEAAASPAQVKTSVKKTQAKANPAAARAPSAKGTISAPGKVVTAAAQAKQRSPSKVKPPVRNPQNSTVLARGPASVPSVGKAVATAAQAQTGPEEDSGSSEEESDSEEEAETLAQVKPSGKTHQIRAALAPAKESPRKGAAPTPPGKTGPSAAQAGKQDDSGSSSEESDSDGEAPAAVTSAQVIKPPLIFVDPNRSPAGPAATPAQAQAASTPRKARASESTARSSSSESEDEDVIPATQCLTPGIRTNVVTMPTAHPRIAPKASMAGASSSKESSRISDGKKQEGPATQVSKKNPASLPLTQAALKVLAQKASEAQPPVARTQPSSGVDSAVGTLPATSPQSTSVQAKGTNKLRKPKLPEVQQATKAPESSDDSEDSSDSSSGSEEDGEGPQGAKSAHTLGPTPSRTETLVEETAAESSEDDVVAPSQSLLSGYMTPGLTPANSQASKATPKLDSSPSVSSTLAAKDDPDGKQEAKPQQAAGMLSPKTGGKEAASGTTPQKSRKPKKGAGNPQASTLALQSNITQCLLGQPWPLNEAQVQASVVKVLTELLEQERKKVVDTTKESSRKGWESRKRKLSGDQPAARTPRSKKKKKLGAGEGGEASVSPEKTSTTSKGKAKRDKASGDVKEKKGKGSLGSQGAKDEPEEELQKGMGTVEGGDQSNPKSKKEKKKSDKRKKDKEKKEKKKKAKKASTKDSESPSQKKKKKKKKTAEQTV
inactive: IRAK-1-4 Inhibitor I 0.041 | ibrutinib 0.12 | ralimetinib 0.225 | [12] 0.092 | [9] -0.127 | pinometostat -0.121 | [10] 0 | [2] -0.155 | [7] 0.148 | [11] -0.078 | [4] -0.105 | vemurafenib 0.146 | [6] 0.545 | givinostat -0.024 | barasertib 0.008

SNX2 isoform 2 (UniProt O60749)
UniProt O60749, sequence (O60749 whole entry, looked up): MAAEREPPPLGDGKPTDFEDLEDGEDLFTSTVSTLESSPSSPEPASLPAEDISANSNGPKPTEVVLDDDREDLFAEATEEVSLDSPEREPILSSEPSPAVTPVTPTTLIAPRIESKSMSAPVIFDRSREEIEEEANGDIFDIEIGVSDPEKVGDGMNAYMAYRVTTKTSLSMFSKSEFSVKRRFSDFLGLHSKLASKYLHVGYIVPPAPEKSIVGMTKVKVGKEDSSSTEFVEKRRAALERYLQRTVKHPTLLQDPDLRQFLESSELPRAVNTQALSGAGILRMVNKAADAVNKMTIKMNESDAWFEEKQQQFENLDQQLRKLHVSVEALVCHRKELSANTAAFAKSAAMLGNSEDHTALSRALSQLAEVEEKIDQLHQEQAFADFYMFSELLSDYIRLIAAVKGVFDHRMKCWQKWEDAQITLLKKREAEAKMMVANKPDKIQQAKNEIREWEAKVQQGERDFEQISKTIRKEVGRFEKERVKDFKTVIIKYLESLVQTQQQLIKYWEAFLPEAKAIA
inactive: IRAK-1-4 Inhibitor I 0.091 | ibrutinib 0.151 | [1] -0.039 | [8] -0.377 | pinometostat -0.094 | [7] 0 | [3] -0.003 | [4] -0.039 | Nexturastat A 0.484 | vemurafenib -0.026 | [5] -0.144 | barasertib -0.054

TBC1D2 (UniProt Q9BYX2)
inactive: [1] -0.208 | [8] 0.007 | [6] 0.11
active: Nexturastat A 0.618

SMIM20 isoform 2 (UniProt Q8N5G0)
UniProt Q8N5G0, sequence (Q8N5G0 whole entry, looked up): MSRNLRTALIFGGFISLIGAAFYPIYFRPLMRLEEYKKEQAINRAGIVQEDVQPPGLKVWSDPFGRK
inactive: ibrutinib -0.01 | [1] -0.023 | ralimetinib -0.056 | [8] -0.061 | [12] 0.024 | [9] 0.006 | [10] 0.05 | [2] -0.058 | [7] 0.01 | [11] 0.008 | [3] -0.052 | Nexturastat A 0.006 | vemurafenib 0.148 | [5] -0.059 | [6] -0.024 | givinostat -0.102 | barasertib -0.026

TMBIM1 (UniProt Q969X1)
inactive: ibrutinib 0.037 | [1] -0.126 | ralimetinib 0.264 | [8] 0.16 | [12] -0.066 | [9] -0.166 | [10] -0.107 | [2] 0.089 | [7] 0.113 | [11] -0.055 | [3] 0.09 | Nexturastat A -0.02 | vemurafenib -0.132 | [5] 0.185 | [6] -0.134 | givinostat 0.004 | barasertib -0.057

TK1 (UniProt K7ERV3)
inactive: ibrutinib -0.033 | [1] -0.071 | ralimetinib -0.025 | [8] -0.122 | [9] 0.078 | [10] 0.004 | [2] -0.037 | [7] -0.185 | [11] -0.055 | [3] -0.273 | Nexturastat A -0.178 | vemurafenib -0.077 | [5] -0.009 | [6] -0.149 | barasertib 0.088

SNRK (UniProt Q9NRH2)
inactive: IRAK-1-4 Inhibitor I -0.126 | pinometostat -0.087 | [7] -0.029 | [3] 0.066 | [4] 0.225 | [5] 0.07

SUPT5H isoform 2 (UniProt O00267)
inactive: vemurafenib 0.232

SLC46A1 (UniProt Q96NT5)
UniProt Q96NT5, sequence (Q96NT5 whole entry, looked up): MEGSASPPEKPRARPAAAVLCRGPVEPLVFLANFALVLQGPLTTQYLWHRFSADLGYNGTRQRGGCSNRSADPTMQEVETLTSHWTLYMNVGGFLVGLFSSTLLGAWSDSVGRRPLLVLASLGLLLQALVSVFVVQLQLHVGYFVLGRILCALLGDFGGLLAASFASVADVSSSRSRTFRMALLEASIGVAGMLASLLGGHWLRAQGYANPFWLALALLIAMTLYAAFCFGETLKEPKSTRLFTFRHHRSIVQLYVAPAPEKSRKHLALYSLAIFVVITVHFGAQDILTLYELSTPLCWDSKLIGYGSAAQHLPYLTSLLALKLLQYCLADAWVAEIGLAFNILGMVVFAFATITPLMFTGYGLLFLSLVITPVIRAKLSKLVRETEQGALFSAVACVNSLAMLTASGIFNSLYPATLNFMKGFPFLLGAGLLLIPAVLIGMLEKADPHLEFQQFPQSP
inactive: [1] -0.008 | [12] -0.04 | [2] -0.049 | vemurafenib 0.056 | givinostat 0.011

SRSF6 (UniProt Q13247)
inactive: IRAK-1-4 Inhibitor I -0.082 | ibrutinib -0.072 | [1] -0.167 | [8] 0.234 | [12] -0.086 | pinometostat 0.116 | [10] 0.003 | [2] -0.744 | [7] -0.012 | [3] -0.16 | [4] 0.126 | Nexturastat A 0.248 | vemurafenib -0.024 | [5] -0.058 | [6] 0.104 | givinostat 0.019 | barasertib -0.059

TACC2 (UniProt O95359)
active: givinostat -0.284
inactive: ibrutinib -0.058 | [1] 0.054 | ralimetinib 0.108 | [12] -0.205 | [9] -0.007 | [10] 0.069 | [2] 0.058 | [7] -0.015 | [11] -0.058 | [3] 0.16 | vemurafenib 0.032 | [5] -0.054 | [6] -0.085 | barasertib 0.012

SSB (UniProt E7ERC4)
inactive: vemurafenib 0.264 | [6] 0.283

TENT5C (UniProt Q5VWP2)
inactive: IRAK-1-4 Inhibitor I 0.136 | ibrutinib 0.008 | ralimetinib -0.119 | [12] 0.18 | [9] 0.03 | pinometostat -0.028 | [10] -0.018 | [2] -0.014 | [7] -0.011 | [11] 0.037 | [3] -0.019 | [4] 0.088 | vemurafenib 0.097 | [5] 0.005 | [6] -0.137 | givinostat 0.014 | barasertib 0.01

TIMM10B (UniProt Q9Y5J6)
UniProt Q9Y5J6, sequence (Q9Y5J6 whole entry, looked up): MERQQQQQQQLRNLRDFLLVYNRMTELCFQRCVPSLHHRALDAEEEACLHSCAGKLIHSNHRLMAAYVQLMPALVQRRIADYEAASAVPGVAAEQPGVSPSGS
inactive: ibrutinib -0.008 | [1] -0.231 | ralimetinib 0 | [8] -0.07 | [12] -0.197 | [9] -0.126 | [10] 0.017 | [2] 0.089 | [7] -0.053 | [11] -0.075 | [3] 0.018 | Nexturastat A -0.05 | vemurafenib 0.073 | [5] -0.077 | [6] -0.057 | givinostat 0.061 | barasertib 0.067

TM7SF2 (UniProt O76062)
UniProt O76062, sequence (O76062 whole entry, looked up): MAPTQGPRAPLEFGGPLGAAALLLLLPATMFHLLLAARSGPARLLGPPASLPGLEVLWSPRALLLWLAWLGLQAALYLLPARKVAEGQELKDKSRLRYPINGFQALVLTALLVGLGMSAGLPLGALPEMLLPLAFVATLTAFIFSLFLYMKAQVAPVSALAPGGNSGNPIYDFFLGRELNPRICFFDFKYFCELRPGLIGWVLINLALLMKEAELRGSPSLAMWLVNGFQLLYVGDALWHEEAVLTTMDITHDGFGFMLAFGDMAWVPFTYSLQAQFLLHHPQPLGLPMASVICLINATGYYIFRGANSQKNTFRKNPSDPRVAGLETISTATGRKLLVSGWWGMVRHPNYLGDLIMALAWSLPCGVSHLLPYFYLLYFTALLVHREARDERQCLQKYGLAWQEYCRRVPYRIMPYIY
inactive: ralimetinib -0.106 | [12] -0.124 | [9] -0.01 | [10] -0.134 | [7] 0.051 | [11] 0.015 | [3] -0.045 | vemurafenib 0.252 | [5] 0.123 | givinostat 0.18

TDP1 (UniProt Q9NUW8)
inactive: [12] 0.156 | givinostat 0.112

STK17B (UniProt O94768)
UniProt O94768, sequence (O94768 whole entry, looked up): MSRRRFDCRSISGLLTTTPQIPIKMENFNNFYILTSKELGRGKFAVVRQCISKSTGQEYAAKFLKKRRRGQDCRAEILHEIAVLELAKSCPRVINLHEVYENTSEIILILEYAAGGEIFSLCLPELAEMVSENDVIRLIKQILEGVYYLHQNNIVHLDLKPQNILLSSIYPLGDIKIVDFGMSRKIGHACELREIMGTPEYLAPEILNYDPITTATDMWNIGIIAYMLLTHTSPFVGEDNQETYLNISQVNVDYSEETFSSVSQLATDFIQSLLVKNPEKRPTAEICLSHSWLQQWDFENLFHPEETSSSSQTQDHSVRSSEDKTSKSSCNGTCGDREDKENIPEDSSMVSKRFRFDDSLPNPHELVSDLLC
inactive: IRAK-1-4 Inhibitor I -0.12 | ibrutinib -0.235 | [12] -0.262 | pinometostat 0.033 | [4] 0.031 | givinostat 0.16 | barasertib 0.29

SRCAP (UniProt Q6ZRS2)
active: IRAK-1-4 Inhibitor I -0.42
inactive: ibrutinib 0 | ralimetinib 0.036 | [12] 0.046 | [9] 0.12 | pinometostat 0.037 | [10] 0.078 | [2] 0.103 | [7] -0.177 | [11] -0.286 | [3] 0.058 | [4] 0.036 | vemurafenib 0.278 | [5] 0.082 | [6] -0.02 | givinostat -0.041 | barasertib 0.026
